Data as given in PubChem BioAssay (NCATS).
Records with an inconclusive call do not appear. Entries that show only a call come without a potency. Calls of active or inactive are those of the source. Calls follow the shape of the dose curve; as a rule, active = well fitted inhibition curve with a large enough effect; inconclusive = small, poorly fitted or top-dose-only effect; inactive = no such curve, though single readings can be large or run the other way.

How the values were obtained:
[1] = tested on: Zika virus NS2B-NS3 protease (unlinked complex); test: Primary screen GU Rhodamine qHTS for Zika virus inhibitors: Unlinked NS2B-NS3 protease assay (AID 1347159); also: nearly all actives have a fitted effect of over 60% in size
Method in brief: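 In dose–response format, inhibition of unlinked protease (25 nM) was measured with 1.5 microM bis-peptide Rhodamine110 substrate. Aprotinin served as the intraplate control.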

[2] = tested on: Zika virus NS2B-NS3 protease (linked construct); test: Primary screen NINDS Rhodamine qHTS for Zika virus inhibitors (AID 1347160); also: nearly all actives have a fitted effect of over 55% in size
Method in brief: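 Each compound, titrated, sat 15 min with 25 nM linked protease before 1.5 microM Rhodamine110 substrate went in. Fluorescence gain over the next 15 min, in pH 8.0 Tris with Tween 20, gave Hill-fitted curves.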

| Structure (SMILES) | Potency [1] | Potency [2] | activity change, negative = inhibition [1] | activity change, negative = inhibition [2] |
| --- | --- | --- | --- | --- |
| CC1(C)CC[C@]2(C(=O)O[C@@H]3O[C@H](CO)[C@@H](O)[C@H](O)[C@H]3O)CC[C@]3(C)C(=CCC4[C@@]5(C)C[C@@H](O)[C@H](O)C(CO)(CO)C5CC[C@]43C)C2[C@@H]1O (some centres not stated) | inactive | inactive |  |  |
| C[C@@H]1C[C@H](O[C@@H]2O[C@H](CO[C@@H]3OC[C@](O)(CO)[C@H]3O)[C@@H](O)[C@H](O)[C@H]2O)CC(C)(C)[C@H]1/C=C/[C@@H](C)O | inactive | inactive |  |  |
| CC1(C)C[C@H]2C3=CCC4[C@@]5(C)CC[C@H](O[C@H]6O[C@H](C(=O)O)[C@@H](O)[C@H](O)[C@H]6O[C@H]6O[C@H](CO)[C@@H](O)[C@H](O)[C@H]6O[C@@H]6O[C@H](CO)[C@@H](O)[C@H](O)[C@H]6O)[C@](C)(CO)C5CC[C@@]4(C)[C@]3(C)CC[C@@]2(C)[C@H](O[C@@H]2OC[C@H](O)[C@H](OC3O[C@H](CO)[C@@H](O)[C@H](O)[C@H]3O)[C@H]2O)[C@@H]1O (some centres not stated) |  |  | 6.08% [at 19.1 µM] (inactive) | -4.25% [at 10.7 µM] (inactive) |
| C[C@@H]1O[C@@H](O[C@H]2[C@H](OC(C#N)c3ccc(O)cc3)O[C@H](CO)[C@@H](O)[C@@H]2O)[C@H](O)[C@H](O)[C@H]1O (some centres not stated) | inactive | inactive |  |  |
| O=C(NCc1ccc(OC(F)(F)F)cc1)C1c2ccccc2C(=O)N1C1CCOCC1 (configuration not stated) | inactive | inactive |  |  |
| CC1OC(OC2C(CO)OC(OCC3OC(OC(=O)C45CCC(C)(C)CC4C4=CCC6C7(C)CCC(OC8OC(C(=O)O)C(O)C(OC9OC(CO)C(O)C(O)C9O)C8O)C(C)(C)C7CCC6(C)C4(C)CC5)C(O)C(O)C3O)C(O)C2O)C(O)C(O)C1O (configuration not stated) |  |  | 16.6% [at 19.1 µM] (inactive) | 9.74% [at 10.7 µM] (inactive) |
| C[C@@H]1O[C@@H](O[C@H]2[C@H](OC(=O)C34CCC(C)(C)CC3C3=CCC5C6(C)CC(O)C(O[C@@H]7O[C@H](CO)[C@@H](O)[C@H](O)[C@H]7O)C(C)(C(=O)O)C6CCC5(C)C3(CO)CC4)O[C@H](C)[C@H](O)[C@@H]2O)[C@H](O)[C@H](O)[C@H]1O[C@@H]1OC[C@@H](O)[C@H](O)[C@H]1O (some centres not stated) | inactive | inactive |  |  |
| Cc1c(CN(C)C(=O)/C=C/c2cnc3c(c2)CCC(=O)N3)oc2ccccc12 | inactive | inactive |  |  |
| COc1cc(/C=C/C(=O)OC(C)(C)C(OC2OC(CO)C(O)C(O)C2O)C(=O)OCc2ccc(OC3OC(CO)C(O)C(O)C3O)cc2)ccc1O (configuration not stated) | inactive | inactive |  |  |
| CN[C@@H]1[C@@H](O)[C@@H](O[C@@H]2[C@@H](O)[C@H](O[C@H]3O[C@H](CN)[C@@H](O)[C@H](O)[C@H]3O)[C@@H](N)C[C@H]2NC(=O)[C@@H](O)CN)OC[C@]1(C)O | inactive | inactive |  |  |
| COc1cc2c(Nc3ccc(Cl)c(Cl)c3F)ncnc2cc1OCC1C[C@@H]2CN(C)C[C@@H]2C1 (some centres not stated) | inactive | inactive |  |  |
| CC(C)(O)C1=CCC23COC(C2)C(O)(C(=O)O)CCC13 (configuration not stated) | inactive | inactive |  |  |
| CC1=CC[C@]2(C(=O)O[C@@H]3O[C@H](CO[C@@H]4O[C@H](CO)[C@@H](O[C@@H]5O[C@@H](C)[C@H](O)[C@@H](O)[C@H]5O)[C@H](O)[C@H]4O)[C@@H](O)[C@H](O)[C@H]3O)CC[C@]3(C)C(CCC4[C@@]5(C)C[C@@H](O)[C@H](O)[C@@](C)(CO)C5CC[C@]43C)C2C1C (some centres not stated) | inactive | inactive |  |  |
| Nc1ncnc2c1ncn2[C@H]1CCCO1 | inactive | inactive |  |  |
| CC1CCC2C(C)(C)CC(C)(CO)C2(O)C1C(=O)O (configuration not stated) | inactive | inactive |  |  |
| COC(=O)C1=CO[C@@H](O[C@@H]2O[C@H](CO)[C@@H](O)[C@H](O)[C@H]2O)[C@@H]2[C@@H](C)[C@@H](O)C[C@H]12 | inactive | inactive |  |  |
| C=C(C)[C@@H]1CC[C@](C)(O)[C@@H](OC(=O)c2ccccc2)C1 | inactive | inactive |  |  |
| C=CC1(C)C=C2C(=O)CC3C(C)(C)CCCC3(C(=O)O)C2(O)CC1 (configuration not stated) | inactive | inactive |  |  |
| OCc1ccccc1O[C@@H]1O[C@H](CO)[C@@H](O)[C@H](O)[C@H]1O | inactive | inactive |  |  |
| C[C@]12CC[C@@H]3c4ccc(O[C@@H]5O[C@H](C(=O)O)[C@@H](O)[C@H](O)[C@H]5O)cc4CC[C@H]3[C@@H]1CCC2=O | inactive | inactive |  |  |
| C=C1CC2[C@]3(C)C(=C(O)C(=O)[C@@]2(C)[C@]2(C(=O)OC)C(=O)C(C)OC(=O)[C@@]12C)C(C)(C)C(=O)CC3O (some centres not stated) | inactive | inactive |  |  |
